The text below walks through data of PubChem BioAssay AID588676 (Johns Hopkins Ion Channel Center, 2011).

About 3,900 (1.3%) of roughly 310,000 compounds were called active.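 Rule for the calls: active = calcium-response B-score plate-corrected more than 3 library SD below zero, starting fluorescence within 5 deviations, no agonist response on first addition; inactive = the rest.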 What follows is part of a selection rich in actives, with near analogues and random picks from the rest.

In this assay the target is Mas-related G-protein coupled receptor member X1 (Homo sapiens) (UniProt Q96LB2). Kind of assay: antagonists of human MrgX1 receptor, primary screen, HEK293 cells, Fluo-4 calcium flux (AID 588676).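 For B-score: peak minus trough fluorescence over baseline after final BAM8-22 challenge near maximal dose.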 The conditions noted are these: Fluo-4, BAM8-22 antagonism, at 10 µM; active compounds read low. For orientation: Calcium flux is commonly read through the fluorescence of an indicator in the cells.
Sequence of Mas-related G-protein coupled receptor member X1 (Homo sapiens) (Q96LB2 whole entry, looked up): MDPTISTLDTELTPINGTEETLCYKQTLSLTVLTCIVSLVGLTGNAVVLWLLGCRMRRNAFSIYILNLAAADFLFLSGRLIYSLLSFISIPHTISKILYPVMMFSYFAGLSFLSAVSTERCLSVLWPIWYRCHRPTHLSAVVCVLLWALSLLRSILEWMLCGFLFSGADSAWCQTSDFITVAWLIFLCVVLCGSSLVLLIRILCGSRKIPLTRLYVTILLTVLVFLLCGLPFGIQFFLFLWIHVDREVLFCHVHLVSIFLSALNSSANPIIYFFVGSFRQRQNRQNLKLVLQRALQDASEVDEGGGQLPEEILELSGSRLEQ
Consider `O=C(CCN1C(=O)[C@H]2CC=CC[C@H]2C1=O)NCc1nc(-c2ccccc2)no1`, for which the B-score result is “inactive”.

As for `O=C(NCCCc1ccccc1)C(=O)c1c[nH]c2ccccc12`, the B-score entry was “inactive”.

With `COc1ccc(S(=O)(=O)N2CCOCC2)c(C)c1C`, the B-score was -6.44 (active).

Turning to `C=CCOc1cccc(C2C(C(=O)c3ccc(C)o3)=C(O)C(=O)N2CCCn2ccnc2)c1` (stereo not given), the B-score entry was “inactive”.

With `Nc1ccc(SCCN2C(=O)c3ccccc3C2=O)cc1`, the B-score entry was “inactive”.

Regarding `O=c1c(Cl)c(NCc2ccc(F)cc2Cl)cnn1C12CC3CC(CC(C3)C1)C2`, the B-score entry was “inactive”.

Consider `CCCn1c(O)c(CN2CCCC(C)C2)c(C)c(C#N)c1=O` (stereo not given), for which the B-score is -5.29 (active).

In the case of `Cc1ccc2cc(/C=N/Nc3ccc(C(=O)O)cc3)c(Cl)nc2c1`, the B-score was -14.6 (active).

On to `CC(=O)N(C)c1ccc(NC(=O)C(F)(F)F)cc1`, for which the B-score is -7.18 (active).

Consider `N#CC1=C(N)C(C#N)(C#N)[C@H](c2ccsc2)[C@H]2COCC=C12`, for which the B-score entry is “inactive”.

For the compound `C=CCOc1cccc(CNCc2cccnc2)c1`, the B-score result was “inactive”.

As for `COc1ccc2c(c1)[C@H]1[C@H](CO2)[C@H](c2ccccc2)[C@]2(C)C(=O)Nc3cc(F)c(F)cc3C(=O)N12`, the B-score result is “inactive”.

Take `Cc1cccc(N(C(=O)c2csnn2)C(C(=O)NCc2ccccc2)c2ccncc2)c1` (stereo not given): the B-score result is “inactive”.

Regarding `COc1ccc(C)cc1NC(=S)N1CCOCC1`, the B-score result was “inactive”.

Consider `CC1=NN(c2cccc(Cl)c2)C(=O)C12CC(C)=C(C)CS2` (stereo not given), for which the B-score result was “inactive”.

On to `CN(C)S(=O)(=O)c1cccc(NC(=S)N/N=C/C(=O)c2ccccc2)c1`, for which the B-score was -6.77 (active).

Consider `O=C(O)CN1CCN(C(c2ccccc2)c2ccccc2)CC1`, for which the B-score result was “inactive”.

Regarding `CCCCCCCCCCOC(=O)Cn1c(COc2ccc(C)cc2)[n+](C)c2ccccc21`, the B-score is -10.1 (active).

Take `COC(=O)C(C(=O)Nc1cccc(C)n1)C1CCCCCC1` (stereo not given): the B-score entry is “inactive”.

With `CCOC(=O)C1C(=O)C=C(c2ccc(OC)cc2)CC1c1ccco1` (stereo not given), the B-score was -5.76 (active).

With `CC1(C)Cc2cccc(OCC(=O)Nc3nccs3)c2O1`, the B-score result is “inactive”.

For the compound `C=CCn1cnc2scc(-c3ccccc3)c2c1=O`, the B-score entry is “inactive”.

For `Cc1nnc(SCc2cc(=O)[nH]c(N3CCN(Cc4ccccc4)CC3)n2)s1`, the B-score entry is “inactive”.

For `FC(F)(F)c1nc2ccccc2nc1N/N=C/c1ccc(Cl)cc1`, the B-score entry was “inactive”.

In the case of `COc1ccc(C(C)NC(=S)NC2CCCCC2)cc1OC` (stereo not given), the B-score result was “inactive”.

In the case of `Cc1ccc2nc(-c3ccc(NC(=O)c4cccnc4)cc3)oc2c1`, the B-score is -5.36 (active).

`COc1ccccc1Oc1nc(-c2cccnc2)nc2ccccc12`: the B-score is -5.1 (active).

Turning to `COc1ccc(NC(=O)CCC(=O)N2CCN(S(=O)(=O)c3ccc(C)cc3)CC2)c(OC)c1`, the B-score entry was “inactive”.

Take `COc1ccccc1N(CC(=O)NC1CCCC1)C(=O)C1(C)CC(=O)N=C2C=CC(C)=CN21` (stereo not given): the B-score result is “inactive”.

In the case of `O=C(Nc1ccc(Cl)cc1)c1cc2nc(C3CC3)cc(C(F)(F)F)n2n1`, the B-score entry is “inactive”.

Consider `O=C(O)CCCN1C(=O)c2ccccc2Sc2ncccc21`, for which the B-score result is “inactive”.

On to `O=C(NNc1ccccc1Cl)C(O)(c1cccc(C(F)(F)F)c1)c1cccc(C(F)(F)F)c1`, for which the B-score result was “inactive”.

Regarding `Cc1cc(OCCCCOc2ccc(C#N)cc2)ccc1[N+](=O)[O-]`, the B-score entry is “inactive”.

In the case of `COc1cccc(-n2c(Cc3cc(=O)[nH]c(=O)[nH]3)nnc2SCC(=O)Nc2ccccc2)c1`, the B-score result is “inactive”.

Turning to `CCOC(=O)CSc1ncc(-c2cccc(Cl)c2)cn1`, the B-score entry is “inactive”.

Turning to `COc1ccc(-c2noc(C(C)NS(=O)(=O)c3ccc(NC(C)=O)cc3)n2)cc1` (stereo not given), the B-score entry is “inactive”.

Turning to `CCc1nnc(NC(=O)CSc2nc3c(c(=O)n2-c2ccccc2OC)SCC3)s1`, the B-score was -5.85 (active).

On to `COC(=O)c1cccc(C(=O)N2CCCC(Nc3ccc4c(c3)OCCO4)C2)c1` (stereo not given), for which the B-score result is “inactive”.

Consider `Fc1ccccc1OCCCCn1cncn1`, for which the B-score result is “inactive”.

As to `CCOC(=O)CSc1nnc(-c2ccc([N+](=O)[O-])cc2)o1`, the B-score entry is “inactive”.

In the case of `O=C1CSC2=NCN(c3ccccc3)CN12`, the B-score result is “inactive”.

Take `O=C(NCC(=O)N(Cc1cccs1)C(C(=O)NC1CCCCC1)c1ccco1)c1cccs1` (stereo not given): the B-score result was “inactive”.

On to `Cc1ccc(N(C(=O)Cc2cccs2)C2C=CS(=O)(=O)C2)cc1Cl` (stereo not given), for which the B-score entry was “inactive”.

On to `NC(=O)CC[C@@H]1NC(=O)[C@@H]2CCCN2C(=O)c2cc([N+](=O)[O-])cc(F)c2NCCC[C@@H](C(N)=O)NC1=O`, for which the B-score result is “inactive”.

As to `Cc1ccc(S(=O)(=O)N2[C@@H](c3ccccc3F)C(C(=O)O)=CC[C@H]2c2ccc(Cl)cc2)cc1`, the B-score entry is “inactive”.

In the case of `O=C1c2ccccc2C(Nc2ccc3c(c2)OCCO3)N1Cc1ccco1` (stereo not given), the B-score result was “inactive”.

On to `Cc1cnc(CN(C)C(=O)CC2C(=O)NCCN2Cc2cccc(F)c2F)[nH]1` (stereo not given), for which the B-score result was “inactive”.

Turning to `CC(C)(C)c1ccc(/C=C2\Oc3c(ccc(O)c3CN3CCN(CCO)CC3)C2=O)cc1`, the B-score entry was “inactive”.

In the case of `Cc1cc(C)c(S(=O)(=O)NCC2CCC(C(=O)NCc3ccc4c(c3)OCO4)CC2)c(C)c1` (stereo not given), the B-score result was “inactive”.

`COc1ccccc1OCCNc1cc(N2CCOCC2)ccc1[N+](=O)[O-]`: the B-score result was “inactive”.

For the compound `O=c1[nH]c(N2CCOCC2)nc2ccccc12`, the B-score entry was “inactive”.

As to `O=C(N/N=C/c1ccccc1O)C1CCCC1`, the B-score is -4.79 (active).

Turning to `NS(=O)(=O)c1ccc(NC(=S)Nc2ccc(Br)c(Cl)c2)cc1`, the B-score is -5.41 (active).

As to `CN(c1cccc(NC(=O)c2ccc(CN3CCc4ccccc4C3)cc2)c1)S(C)(=O)=O`, the B-score entry was “inactive”.

Consider `O=C(Nc1ncccc1O)c1ccc(S(=O)(=O)N2CCCC2)cc1`, for which the B-score result is “inactive”.

`O=C(Cc1ccc(Br)cc1)N1CCN(c2ccccn2)CC1`: the B-score entry is “inactive”.

On to `Cc1c(C=O)c2ccccn2c1C(=O)c1ccncc1`, for which the B-score result was “inactive”.

On to `CCOCCCNC(=O)C1(O)c2cc(Br)ccc2NC(=O)N1c1ccc(C)c(C)c1` (stereo not given), for which the B-score entry was “inactive”.

In the case of `CC1CCN(S(=O)(=O)c2nnc(NC(=O)COc3ccccc3F)s2)CC1`, the B-score is -4.6 (active).

Consider `O=Cc1ccc(OCc2cn3ccccc3n2)cc1`, for which the B-score entry was “inactive”.

As to `Cn1nc(C(F)(F)F)cc1-c1ccc(/C=C(\C#N)C(=O)c2cccc(C(F)(F)F)c2)s1`, the B-score entry is “inactive”.

Take `COc1ccc([N+](=O)[O-])cc1NC(=O)CCc1ccccc1`: the B-score entry is “inactive”.

For the compound `COc1ccc(NC(=O)CN(Cc2ccccc2)S(C)(=O)=O)cc1OC`, the B-score entry is “inactive”.

For `CCOCCCn1c(NN)nc2ccccc2c1=O`, the B-score result is “inactive”.

On to `O=C(CSCc1ccc(Cl)cc1)N1CCN(Cc2ccc3c(c2)OCO3)CC1`, for which the B-score entry is “inactive”.

`CCCc1nnc(NC(=O)c2cc(OC)cc(OC)c2)s1`: the B-score entry is “inactive”.

`Cc1ccc([C@@H]2CC=C(C(=O)O)[C@H](c3cccc(Cl)c3)N2S(=O)(=O)c2ccc(C)cc2)cc1`: the B-score result was “inactive”.

Turning to `COc1ccccc1CNC(=O)C1CCN(S(=O)(=O)c2ccc3c(c2)OCCO3)CC1`, the B-score result was “inactive”.

As to `C=CCn1c(SCC(=O)/C(C#N)=C(\C)N)nc2sc(C)c(C)c2c1=O`, the B-score result was “inactive”.

Regarding `O=S(=O)(c1ccc(F)cc1)N1CCN(C(=S)NC2CCCC2)CC1`, the B-score result was “inactive”.

`O=C(NCC(c1cccs1)N1CCOCC1)c1cc(Cl)ccc1[N+](=O)[O-]` (stereo not given): the B-score result is “inactive”.

For `COC(=O)c1sccc1NC(=O)CSc1ccccc1NS(=O)(=O)c1cc(Cl)ccc1Cl`, the B-score entry is “inactive”.

On to `CCOC(=O)c1ccc(NC(=O)c2cccnc2)cc1`, for which the B-score entry is “inactive”.

`Cc1cccc(N2CC(C(=O)Nc3ccccc3N3CCCC3)CC2=O)c1C` (stereo not given): the B-score entry is “inactive”.

On to `Cc1ccc(S(=O)(=O)n2cccc2CO)cc1`, for which the B-score entry is “inactive”.

For `CCCc1cc(=O)oc2c(C)c(OCC(=O)N3CCC(C(=O)O)CC3)ccc12`, the B-score entry was “inactive”.

`CN1C(C(=O)NCC2CC2)CC2Cn3c(nc4ccccc43)C21` (stereo not given): the B-score entry is “inactive”.

`Cc1cc(Br)ccc1NC(=O)c1sc2ncn(CC(=O)N3CCN(c4ccccn4)CC3)c(=O)c2c1C`: the B-score entry is “inactive”.

Turning to `Cc1ccc(OC(=O)CCC(=O)Nc2ccc(Br)cc2)cc1`, the B-score result was “inactive”.

On to `O=C(COc1nsnc1N1CCOCC1)Nc1ccccc1Cl`, for which the B-score entry is “inactive”.

Take `Cc1nnc(SCC(=O)Nc2ccc(S(=O)(=O)Nc3ccc(Cl)nn3)cc2)s1`: the B-score result was “inactive”.

For `CCOC(=O)c1c(NC(=O)CCl)sc(C(=O)N(CC)CC)c1C`, the B-score entry is “inactive”.

`C=CCn1c(=NC(=O)c2cccs2)sc2cc(NC(C)=O)ccc21`: the B-score result was “inactive”.

`COc1ccc(Cl)cc1NC(=O)CNc1ccccc1F`: the B-score entry is “inactive”.

As to `CCOc1ccc(Nc2nc(Cc3nnc(SCC(=O)c4ccc(C)cc4)o3)cs2)cc1`, the B-score result is “inactive”.

Take `Oc1cc2c(cc1O)CN(C(=S)NCCc1ccc(Cl)cc1)CCC2`: the B-score entry was “inactive”.

`Cc1ccc(Nc2nc(-c3ccc(O)cc3O)cs2)nc1`: the B-score was -4.59 (active).

In the case of `CN1C(CC(=O)Nc2ccc(Br)cc2)c2ccccc2CC1(C)C` (stereo not given), the B-score was -5.82 (active).

On to `CCOC(=O)[C@H]1[C@H]2COc3ccc(OC)cc3[C@@H]2N2C(=O)c3ccc(F)cc3NC(=O)[C@@]12C`, for which the B-score entry is “inactive”.

`COC(=O)c1ccc(COC(=O)c2cnc(Cl)c(Cl)c2)cc1`: the B-score entry is “inactive”.

For `CCOC(=O)Nc1ccc2c(c1)N(C(=O)CCCl)c1ccccc1[S@]2=O`, the B-score result is “inactive”.

As for `COc1ccc(CCNC(=O)CCc2cn(C)c3ccccc23)c(OC)c1`, the B-score entry is “inactive”.

On to `N/C(=N\OS(=O)(=O)c1cccc([N+](=O)[O-])c1)c1ccncc1`, for which the B-score result is “inactive”.

Regarding `CCCCCCn1c(CN2CCCC(C)C2)nc2c1c(=O)n(C)c(=O)n2C` (stereo not given), the B-score result was “inactive”.

Regarding `Cc1ccnc(NC(=O)Cn2ccc([N+](=O)[O-])n2)c1`, the B-score entry was “inactive”.

In the case of `COc1ccc(NS(=O)(=O)c2ccc(F)cc2F)cn1`, the B-score entry is “inactive”.

Take `CCCn1c(=O)c2ccccc2n2c(SCC(=O)/C(C#N)=C(\C)N)nnc12`: the B-score was -7.91 (active).

With `CCOc1cc(S(=O)(=O)NCc2ccc3c(c2)OCO3)ccc1F`, the B-score result was “inactive”.

As to `O=C(N/N=C/c1ccco1)c1ccc(C(=O)N/N=C/c2ccco2)o1`, the B-score entry was “inactive”.

As to `Cc1ccc(Nc2cc(=O)n(C3CCCCC3)c(=O)[nH]2)cc1C`, the B-score entry was “inactive”.

Regarding `CCc1ccc(C(=O)NC(=S)Nc2ccccc2N2CCOCC2)cc1`, the B-score result was “inactive”.

`COC(=O)COc1ccc(S(=O)(=O)Nc2ccc(NC(C)=O)cc2)cc1`: the B-score entry is “inactive”.

Take `Cc1cc(C)cc(NC(=S)NCCc2c[nH]c3ccccc23)c1`: the B-score is -5.78 (active).

In the case of `CCc1ccc(OC(C)C(=O)Nc2ccc(S(=O)(=O)Nc3cc(C)on3)cc2)cc1` (stereo not given), the B-score result was “inactive”.

In the case of `Cc1ccc(S(=O)(=O)N2CCN(C(=O)c3ccccc3-c3nc4ccccc4s3)CC2)c(C)c1`, the B-score is -4.66 (active).
